Bioassay records deposited in PubChem BioAssay by several laboratories.
Compounds with a hit are over-represented: about 2.5% of the library has one in this group of screens.
AI-2 QS mod: Vibrio harveyi AI-2 quorum sensing modulators, primary screen, JMH597 strain, luminescence/OD600 ratio | Vibrio harveyi JMH597 AI-2 luminescence/OD600 ratio, 9 h; stronger effect = lower value; strain lacks LuxN and CqsS sensors; 0 = neutral-control median | activity change, % at 7.5 µM | 0.4% of 300,000 active; in the data active = activity change below about -75%, passing the limit was not always enough;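 note: luminescence divided by OD600 gain over 9 h not by final OD600 alone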
SUMO Mot1 rescue: yeast Mot1-301 growth rescue at high temperature, primary screen, SUMOylation pathway inhibitor project, S. cerevisiae, ATP luminescence, 38.5C. 1% of 320,000 active. growth rescue, % at 18.8 µM. S. cerevisiae Mot1-301 growth rescue; percent above DMSO median, 100 means doubled. AID 2716, 2010;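 active = every valid replicate shows activation above 250% relative to neutral control wells; inactive = the rest, any valid replicate at or below 250%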
V-ATPase pH: regulators of yeast V-ATPase proton pumping, primary screen, pHLuorin cytosolic pH fluorescence; S. cerevisiae; 0.37% of 350,000 active; response, % at 10 µM; AID 504577, 2011; in the data active = response mostly above about 7.3%, no sharp cut-off; inactive = mostly below about 5.4%; note: actives read high
ATG4B inh: ATG4B protease inhibitors, primary screen, biochemical, fluorescence, uHTS. Cysteine protease ATG4B (Homo sapiens), Q9Y4P1. 0.51% of 340,000 active. inhibition, % at 8.33 µM. ATG4B cleavage of LC3-PLA2, NBD-HPC fluorescence, 1 h. AID 504462, 2011; in the data active = inhibition above about 40%
Target sequence (Q9Y4P1 whole entry, looked up): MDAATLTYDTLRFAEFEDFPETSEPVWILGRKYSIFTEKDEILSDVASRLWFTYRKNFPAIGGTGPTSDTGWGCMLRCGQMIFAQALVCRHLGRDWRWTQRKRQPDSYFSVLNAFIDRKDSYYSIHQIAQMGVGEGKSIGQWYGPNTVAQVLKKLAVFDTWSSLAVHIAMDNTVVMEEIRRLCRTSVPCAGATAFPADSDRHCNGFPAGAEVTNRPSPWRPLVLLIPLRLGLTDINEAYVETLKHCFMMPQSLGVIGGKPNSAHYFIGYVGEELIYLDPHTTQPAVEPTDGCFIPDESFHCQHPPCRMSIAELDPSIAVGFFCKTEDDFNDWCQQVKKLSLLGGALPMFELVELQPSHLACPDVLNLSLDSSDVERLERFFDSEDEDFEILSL
Efflux pump inh: inhibitors of Candida efflux pumps in yeast, primary screen, S. cerevisiae, Nile Red, multiplex; 0.44% of 330,000 active; inhibition, % at 10 µM; S. cerevisiae Candida pump triplex;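 active = plate passing quality check with inhibition over a set limit, or well fluorescence over plate mean plus 4 SD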;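 note: Nile Red retained in pooled yeast measured as flow cytometry median fluorescence; higher means more Nile Red kept so more efflux inhibition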
Cmpd fluor yeast: flagged as fluorescent in efflux inhibitor counter-screen. shares compounds with Efflux pump inh. S. cerevisiae AD/pABC3, compound fluorescence, flow cytometry. fluorescence ratio to DMSO, % at 10 µM. 4% of 1,700 active;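 active = fluorescence ratio to DMSO above its plate's cutoff, the plate mean ratio plus 5 SD, cut at about 210% in these data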;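 note: unstained yeast with no Nile Red so the signal is compound autofluorescence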
CaMdr1 efflux inh: inhibitors of Candida albicans Mdr1 efflux, confirmation, flow cytometry, singleplex, Cherry Pick1 set; shares compounds with Efflux pump inh; S. cerevisiae AD/CaMDR1, Nile Red efflux; inhibition, % at 10 µM; 1% of 1,700 active; AID 588518, 2011; in the data active = inhibition above about 26%;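 note: higher means more Nile Red retained so more efflux inhibition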
Cdr2 pump inh: inhibitors of Candida albicans Cdr2 efflux pump, confirmation, S. cerevisiae AD/CaCDR2, flow cytometry, cherry pick 1, singleplex; 4% of 1,700 active; shares compounds with Efflux pump inh; Nile Red retention ratio vs DMSO, % at 10 µM; Nile Red retention; in the data active = Nile Red retention ratio vs DMSO above about 190%;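 note: higher ratio means more blocking of Cdr2 efflux of the dye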
Cdr1 pump inh: inhibitors of Candida albicans Cdr1 efflux pump, confirmation, S. cerevisiae AD/CaCDR1, flow cytometry, cherry pick 1, singleplex; 1% of 1,700 active; inhibition, % at 10 µM; shares compounds with Efflux pump inh; Nile Red efflux;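 active = inhibition above the screen-wide mean plus twice its standard deviation, cut at about 32% in these data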
Of the large screens only hits and unclear results are named; the others gave an inactive call (follow-up assays come after a bar, where shown).

CC(C)(C)c1ccc(OCCOc2ccc(C(C)(C)C)cc2NC=O)c(NC=O)c1	Efflux pump inh 0.6 | Cmpd fluor yeast inactive | CaMdr1 efflux inh inactive | Cdr2 pump inh inactive | Cdr1 pump inh inactive
N#C/C(=C/c1ccc(-c2ccc(S(N)(=O)=O)cc2)o1)C(=O)Nc1ccccc1	Efflux pump inh 9.7 | Cmpd fluor yeast inactive | CaMdr1 efflux inh inactive | Cdr2 pump inh inactive | Cdr1 pump inh inactive
CC1=CC=CC2=NC(=O)CC(C)(C(=O)N(CC(=O)NC3CCCC3)c3ccc(F)cc3)N12 (configuration not stated)	none
Cc1ccc(S(=O)(=O)CCSc2n[nH]c(=O)n2-c2ccc3c(c2)OCCO3)cc1	none
CC(C)CCN1C(=O)c2cccc3c(N)ccc(c23)C1=O	Efflux pump inh 0.5 | Cmpd fluor yeast 334.8 | CaMdr1 efflux inh inactive | Cdr2 pump inh inactive | Cdr1 pump inh inactive
CC(=O)Nc1ccc(C(=O)CSc2cc(C)c3cccc(C)c3n2)cc1	none
C=C(NC(=O)C(=C)NC(=O)c1csc(C2=NC3c4csc(n4)C4NC(=O)c5csc(n5)C(C(C)(O)C(C)O)NC(=O)C5CSC(=N5)/C(=C/C)NC(=O)C(C(C)O)NC(=O)c5csc(n5)C3(CC2)NC(=O)C(C)NC(=O)C(=C)NC(=O)C(=C)NC(=O)C(C(C)C)NC2C=Cc3c(C(C)O)cc(nc3C2O)C(=O)OC4C)n1)C(N)=O (configuration not stated)	none (no result: AI-2 QS mod, SUMO Mot1 rescue, Efflux pump inh)
Cn1ncc(C#N)c1NC(=O)C1CC(c2ccc(Cl)c(Cl)c2)=NO1 (configuration not stated)	none
CCOC(=O)C(C)Sc1nnc(-c2ccccc2O)n1-c1ccc(C)cc1 (configuration not stated)	none
Cc1ccsc1C1CC(=O)Nc2ccccc2S1 (configuration not stated)	none (no result: AI-2 QS mod) | Cmpd fluor yeast inactive | CaMdr1 efflux inh inactive | Cdr2 pump inh inactive | Cdr1 pump inh inactive
CCC(=O)N1CCC2(CC1)Oc1ccc(F)cc1C(=O)C21CC(c2ccc(Cl)cc2)=NO1 (configuration not stated)	none
COc1ccc(NC(=O)CN(C)C(=O)C(Sc2ccccc2)c2ccccc2)cc1 (configuration not stated)	none (no result: AI-2 QS mod)
O=C(CN1CCN(CCOCCO)CC1)N1c2ccccc2Sc2ccc(Cl)cc21	Efflux pump inh 1.4 | Cmpd fluor yeast inactive | CaMdr1 efflux inh inactive | Cdr2 pump inh inactive | Cdr1 pump inh inactive
CC(=O)Nc1sc2c(c1C(c1ccc(Cl)cc1)N1CCOCC1)CCCC2 (configuration not stated)	Efflux pump inh 1.5 | Cmpd fluor yeast inactive | CaMdr1 efflux inh inactive | Cdr2 pump inh inactive | Cdr1 pump inh inactive
COc1ccccc1C1CCN(Cc2c(C)[nH]c3ccccc23)CC1	Efflux pump inh 0.9 | Cmpd fluor yeast inactive | CaMdr1 efflux inh inactive | Cdr2 pump inh inactive | Cdr1 pump inh inactive
COc1ccc(C(=O)NC(=S)N2CCN(C)CC2)cc1Br	none
CCCCCOc1ccc(Cl)cc1CN1CCOCC1	none
CCN(CC)c1ccc(/C=C/c2cc(-c3ccccc3)c3ccccc3n2)cc1	Efflux pump inh 1.9 | Cmpd fluor yeast inactive | CaMdr1 efflux inh inactive | Cdr2 pump inh inactive | Cdr1 pump inh inactive
CC(=O)N1CCC(O)(c2cccc(C(F)(F)F)c2)CC1	none
C=C[C@](C)(CC[C@@]1(C)C(C)CC(OC2OC(C)C(OC3OC(COC(C)=O)C(O)C(O)C3O)C(O)C2O)[C@@]2(C)C(C)=CCCC12)OC1OC(C)C(O[C@@H]2O[C@@H](C)C(O)C(O)[C@H]2O)C(O)C1O (some centres not stated)	Efflux pump inh 1.4 (no result: AI-2 QS mod) | Cmpd fluor yeast inactive | CaMdr1 efflux inh inactive | Cdr2 pump inh inactive | Cdr1 pump inh inactive
O=C(Nc1ccc(S(=O)(=O)Nc2ccccn2)cc1)c1cccc(Br)c1	AI-2 QS mod -81.2, Efflux pump inh 6.2 | Cmpd fluor yeast inactive | CaMdr1 efflux inh inactive | Cdr2 pump inh inactive | Cdr1 pump inh inactive
COc1ccc(S(=O)(=O)Nc2ccc(O)c(Sc3ncn[nH]3)c2)cc1	none | Cmpd fluor yeast inactive | CaMdr1 efflux inh inactive | Cdr2 pump inh inactive | Cdr1 pump inh inactive
CCN(CC)Cc1c(O)ccc2c(=O)c(-c3ccccc3)coc12	Efflux pump inh 1.2 | Cmpd fluor yeast inactive | CaMdr1 efflux inh inactive | Cdr2 pump inh inactive | Cdr1 pump inh inactive
O=C(Nc1ccccc1N1CCCCC1)c1cc(S(=O)(=O)N2CCOCC2)ccc1Cl	none
CCN1C(=O)c2cccc3c(S(=O)(=O)N(C(=O)c4cccnc4)c4ccc(OC)cc4)ccc1c23	Efflux pump inh 13 | Cmpd fluor yeast inactive | CaMdr1 efflux inh inactive | Cdr2 pump inh inactive | Cdr1 pump inh inactive
CN(C)CCCNc1oc(-c2ccccc2Cl)nc1S(=O)(=O)c1ccccc1	none (no result: AI-2 QS mod)
O=C(C[n+]1cc(-c2ccc(Cl)c(Cl)c2)n2c1CCC2)OCc1ccccc1	Efflux pump inh 6.4 | Cmpd fluor yeast inactive | CaMdr1 efflux inh inactive | Cdr2 pump inh inactive | Cdr1 pump inh inactive
CSCCC(NC(=O)c1ccccc1Cl)C(=O)N1CCN(C(c2ccccc2)c2ccccc2)CC1 (configuration not stated)	Efflux pump inh 0.5 | Cmpd fluor yeast inactive | CaMdr1 efflux inh inactive | Cdr2 pump inh inactive | Cdr1 pump inh inactive
C[C@H](CO)N1C[C@H](C)[C@@H](CN(C)C(=O)Nc2ccc3c(c2)OCO3)Oc2c(NC(=O)Nc3ccccc3)cccc2C1=O	none (no result: AI-2 QS mod)
COC(=O)c1ccccc1NC(=O)CCCn1nc([N+](=O)[O-])cc1C	none
O=C(Nc1ccccc1Cl)c1cc(S(=O)(=O)N2CCCCC2)ccc1N1CCOCC1	Efflux pump inh 1.2 | Cmpd fluor yeast inactive | CaMdr1 efflux inh inactive | Cdr2 pump inh inactive | Cdr1 pump inh inactive
COc1ccc(N2C(=O)CC(N3CCN(c4ccc(C(=O)c5cccnc5)cc4)CC3)C2=O)cc1 (configuration not stated)	Efflux pump inh 9.8 | Cmpd fluor yeast inactive | CaMdr1 efflux inh inactive | Cdr2 pump inh inactive | Cdr1 pump inh inactive
COc1ccc(-c2cc(=O)n(-c3ccc([N+](=O)[O-])cc3)[nH]2)cc1	Efflux pump inh 13.8 | Cmpd fluor yeast inactive | CaMdr1 efflux inh inactive | Cdr2 pump inh inactive | Cdr1 pump inh inactive
CCSc1cc(N2CCOCC2)nc(-c2ccc(Cl)cc2)n1	none | Cmpd fluor yeast inactive | CaMdr1 efflux inh inactive | Cdr2 pump inh inactive | Cdr1 pump inh inactive
CN(C(=O)CSc1nnc(-c2ccc(OC(F)F)cc2)n1N)C1CCS(=O)(=O)C1 (configuration not stated)	none
